In all, about 320,000 compounds went through this assay and about 3,300 (1%) were called active. The full list was thinned out, with actives kept by preference. Values without a mark were called inactive.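 How the source made its calls: active means every valid replicate shows activation above 250% relative to neutral control wells; inactive means the rest, any valid replicate at or below 250%.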
assay: restored growth of temperature-sensitive Mot1-301 yeast – S. cerevisiae, ATP luminescence, 38.5C, SUMOylation pathway inhibitor project, primary screen (AID 2716);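 further: OY570 slx delta 5 strain wells were the positive control but not used for scaling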; conditions: S. cerevisiae Mot1-301 growth rescue, at 18.8 µM, stronger effect = higher value, percent above DMSO median, 100 means doubled

Row | SMILES | growth rescue
1 | COc1ccc([N+](=O)[O-])cc1N(CC(=O)Nc1ccccc1C(=O)N1CCOCC1)S(C)(=O)=O | -10.4%
2 | CCCSc1nc2c(c(=O)n(C)c(=O)n2C)n1Cc1ccc(C)cc1 | -26.2%
3 | COc1cc(Cl)c(C)cc1NC(=O)CSc1nnc(CN2CCCC2)o1 | 50.1%
4 | Nc1cc(N)nc(SCc2cccc(F)c2)n1 | 35.9%
5 | CCCCn1c(-c2cccc(C)c2)nc2cc3[nH]c(=O)c(C(C)C)nc3cc21 | -29.3%
6 | COc1ccc(CCNC(=O)CCC(=O)NC2CCCCC2)cc1OC | 26.5%
7 | Cc1ccc(F)c(NC(=O)CCc2ccccc2)c1 | -0.553%
8 | Cc1cc(C)cc(NC(=O)C2CCCN(S(=O)(=O)c3ccc4[nH]c(=O)ccc4c3)C2)c1 (stereo not drawn) | 2800% (active)
9 | Cc1onc(-c2ccccc2Cl)c1C(=O)OCC(=O)c1ccccc1 | -4.82%
10 | Cc1ccc(S(=O)(=O)CC(=O)Nc2c(C)n(C)n(-c3ccccc3)c2=O)cc1 | -28%
11 | O=C(Cc1ccccc1Cl)N1CCOCC1 | 9.61%
12 | COc1ccc(S(=O)(=O)NC(C)C(=O)Nc2cccc([N+](=O)[O-])c2)cc1 (stereo not drawn) | -16.6%
13 | COc1ccc(F)cc1S(=O)(=O)NCC(c1ccc2c(c1)OCO2)N1CCN(C)CC1 (stereo not drawn) | 72.2%
14 | CCc1nc2ccccc2c(C(=O)OC2CCCCC2=O)c1C (stereo not drawn) | 377% (active)
15 | CCOC(=O)c1ccccc1N1C(=O)C2Sc3[nH]c(=O)sc3C(/C=C/c3ccccc3)C2C1=O (stereo not drawn) | 0.0979%
16 | CCc1ccc(C(=O)COC(=O)c2ccco2)cc1 | 2.04%
17 | Cc1ccccc1CN1CCNC(=O)C1CC(=O)NCCC1=CCCCC1 (stereo not drawn) | -4.34%
18 | COc1cccc(-n2c(SCC(=O)NC3CCCCC3)nc3n[nH]c(C)c3c2=N)c1 | 1070% (active)
19 | COc1ccc(NC(=O)c2cc3nc(-c4ccccc4)cc(C)n3n2)cc1OC | 50%
20 | Cc1ccnc(N2C(=O)c3ccccc3C2Nc2ccc3c(c2)OCCO3)c1 (stereo not drawn) | -14%
21 | Cc1ccc(N(C(=O)Cc2cccs2)C(C(=O)NCC2CCCO2)c2ccncc2)cc1 (stereo not drawn) | 5.34%
22 | O=S(=O)(Nc1ncnc2sccc12)c1cccc(F)c1 | 5.08%
23 | CN(C(=O)COC(=O)Cc1ccccc1[N+](=O)[O-])C1CCS(=O)(=O)C1 (stereo not drawn) | -6.84%
24 | Cc1cc(C)nc(N/N=C/c2ccc([N+](=O)[O-])o2)n1 | -7.8%
25 | Cc1cc(C)n(CCC(=O)N2CCN(S(=O)(=O)c3ccc(C)c(C)c3)CC2)n1 | 315% (active)

Row | SMILES | growth rescue
26 | Cc1sc2nc(CSCC(=O)Nc3c(Cl)cccc3Cl)[nH]c(=O)c2c1C | 2.95%
27 | C/C(CC(=O)NC(C)c1ccccc1)=N\NC(N)=S (stereo not drawn) | 317% (active)
28 | O=C(Cn1c(=O)sc2ccccc21)Nc1ccc2c(c1)OCCO2 | 284% (active)
29 | CCN1CCN(C(C(=O)NC2CCCC2)c2cc3c(cc2[N+](=O)[O-])OCO3)CC1 (stereo not drawn) | -4.81%
30 | Cc1nc2ccc(C(=O)N(C)CC3CCCN(CCc4ccc(Cl)cc4)C3)cc2[nH]1 (stereo not drawn) | 3.97%
31 | COc1ccc(C2CC(=O)Nc3sc(=N)c4c(N)c(C#N)c(N)nc4c32)cc1OC (stereo not drawn) | -31.5%
32 | Cc1ccc(NC(=O)Nc2cccc(C(F)(F)F)c2)nc1 | 471% (active)
33 | CC1CCN(Cc2nc3c(c(=O)n(C)c(=O)n3C)n2CCc2ccccc2)CC1 | 768% (active)
34 | CCCn1nc(C(=O)NNC(=O)CCOc2ccccc2OCC)c2ccccc2c1=O | 2.71%
35 | COc1cccc(CNC(=O)CCCC(=O)Nc2cccc([N+](=O)[O-])c2)c1 | -7.72%
36 | CCN(CC)CCNCc1ccc(OCc2ccc(Cl)nc2)c(OC)c1 | -8.12%
37 | CN(NC(=O)c1ccccc1)c1nc2ccccc2nc1C(F)(F)F | 29.8%
38 | COc1ccc(-c2ccc(CCC(=O)O)n2NC(=O)c2ccc(C(C)(C)C)cc2)cc1 | -8.8%
39 | COc1cc(C(=O)OCC(=O)NC(C)CCc2ccccc2)cc(OC)c1OC (stereo not drawn) | 788% (active)
40 | CCC1(CC)NC(=O)N(CC(=O)OCC(=O)Nc2ccc(C(F)(F)F)cc2)C1=O | 154%
41 | Cc1c(NC(=O)c2c([N+](=O)[O-])cnn2C)c(=O)n(-c2ccccc2)n1C | 0.562%
42 | CCOc1ccc(CN2CCNC(=O)C2CC(=O)NCCCC2CCCC2)cc1 (stereo not drawn) | 3.84%
43 | O=C(NC1CCCC1)C(c1ccc(N2CCOCC2)cc1)N(C(=O)c1ccco1)c1ccccc1F (stereo not drawn) | 95.4%
44 | COc1ccc(/C=N/OCc2ccccc2C#N)c(OC)c1 | 31.4%
45 | COc1cc(/C(=C/c2ccccc2)c2ccccc2)c2c(c1)oc1ccccc12 | 1.69%
46 | CCC(C)NC(=O)c1cc(Cl)ccc1OC (stereo not drawn) | 1740%
47 | O=C(COc1ccc(Cl)cc1)NCc1nnc(SCC(=O)NCC2CCCO2)o1 (stereo not drawn) | 1.67%
48 | Cc1nccn1CCC1CCCCN1C(=O)CCc1nnc(-c2ccsc2)o1 (stereo not drawn) | -11.6%
49 | CN(CCO)c1ccc(/C=N/Nc2nncc3ccccc23)cc1 | 20.6%
50 | COc1ccc(N2C(=O)C(CC(=O)Nc3ccc(F)cc3)N(CCc3cccs3)C2=O)cc1 (stereo not drawn) | 700% (active)

Row | SMILES | growth rescue
51 | N#CC1=C(N)OC2=C(C(=O)CCC2)C1C1CC=CCC1 (stereo not drawn) | 435% (active)
52 | CCC(=C/c1sc2ccc3ccccc3c2[n+]1C)/C=C1\Sc2ccc3ccccc3c2N1C | 6.07%
53 | COc1ccc(OC)c(NC(=O)c2ccc3c(c2)C(=O)N(c2ccc(OC(C)=O)cc2)C3=O)c1 | -1.05%
54 | CCOC(=O)C1=C(C)NC(C)=C(C(=O)OCC)C1C1=COCCO1 | -16.1%
55 | CCC/C=C(\CCC)C(NC(=O)Cc1ccccc1)c1ccc(C(=O)OC)cc1 (stereo not drawn) | -14.4%
56 | O=C(COc1ccc2c3c(c(=O)oc2c1)CCCC3)NCC(O)c1ccccc1 (stereo not drawn) | 1.8%
57 | Cc1ccc(C)c(OCCC(=O)OCC(=O)c2ccc3c(c2)NC(=O)CO3)c1 | 0.132%
58 | CCCCNC(=O)c1ccccc1NC(=O)C1=C(C)OCCS1 | 548% (active)
59 | CCOc1ccc(-c2cn(S(=O)(=O)c3cccc4nsnc34)nc2N)cc1 | 8.29%
60 | O=c1c2c(ncn1Cc1ccccc1)nc1n2CCC1 | 490% (active)
61 | CC1CCCCN1C(=O)Cn1c(=O)oc2cc(S(=O)(=O)N3CCCCC3)ccc21 (stereo not drawn) | 12%
62 | CCOc1ncccc1C(=O)Nc1ccc2c(c1)OCCO2 | 6.77%
63 | CCCCNS(=O)(=O)c1ccc(S(=O)(=O)n2cnc3ccccc32)cc1 | -2.08%
64 | S=C(Nc1ccc(Br)cc1Cl)N1CCC2(CC1)OCCO2 | 14%
65 | COc1ccc(NS(=O)(=O)c2ccc(C(=O)Nc3c(C)n(C)n(-c4ccccc4)c3=O)cc2)cc1 | -8.97%
66 | CC(=O)N1CCc2cc(Br)cc(S(=O)(=O)CCC(=O)Nc3c(C)n(C)n(-c4ccccc4)c3=O)c21 | 461% (active)
67 | CCCC(=O)N(CCN1CCOCC1)c1nc2ccc(OCC)cc2s1 | 371% (active)
68 | COc1cccc2cc(C(=O)N(C)C)c(=O)oc12 | 0.334%
69 | O=C(CN1C(=O)/C(=C/c2ccccc2F)Sc2ccccc21)NCc1cccnc1 | -3.97%
70 | COc1ccc(-c2c(C#Cc3ccsc3)c3cc(-c4ccc(CN5CCOCC5)cc4)ccc3n2C)cc1 | -20.4%
71 | COc1ccc(Cl)cc1N(CC(=O)N1CCCCC1)S(C)(=O)=O | 316%
72 | COc1ccc(S(=O)(=O)N2CCCCCC2)cc1NC(=O)Cc1ccc(OC)c(OC)c1 | -10.8%
73 | Nc1nc(SCCOc2ccccc2)n[nH]1 | -18.7%
